Screening results as filed in PubChem BioAssay.
RXFP1 ag – RXFP1 (human) receptor agonism. Q9HBX9. HEK293T-RXFP1 cAMP TR-FRET, 30 min; response scale: percent of porcine relaxin response, buffer zero. Potency, µM (highest dose often 57.5 µM), without a hit: at the top dose activation, usual class: activators. actives 0.3% (n = 370,000). AID 2676; further: potency means the concentration at half of the fitted maximal effect; on the % scale 0 is the no-effect control and ±100 the full control effect; nearly all actives have a fitted effect of over 60% in size
Target sequence (Q9HBX9 whole entry, looked up): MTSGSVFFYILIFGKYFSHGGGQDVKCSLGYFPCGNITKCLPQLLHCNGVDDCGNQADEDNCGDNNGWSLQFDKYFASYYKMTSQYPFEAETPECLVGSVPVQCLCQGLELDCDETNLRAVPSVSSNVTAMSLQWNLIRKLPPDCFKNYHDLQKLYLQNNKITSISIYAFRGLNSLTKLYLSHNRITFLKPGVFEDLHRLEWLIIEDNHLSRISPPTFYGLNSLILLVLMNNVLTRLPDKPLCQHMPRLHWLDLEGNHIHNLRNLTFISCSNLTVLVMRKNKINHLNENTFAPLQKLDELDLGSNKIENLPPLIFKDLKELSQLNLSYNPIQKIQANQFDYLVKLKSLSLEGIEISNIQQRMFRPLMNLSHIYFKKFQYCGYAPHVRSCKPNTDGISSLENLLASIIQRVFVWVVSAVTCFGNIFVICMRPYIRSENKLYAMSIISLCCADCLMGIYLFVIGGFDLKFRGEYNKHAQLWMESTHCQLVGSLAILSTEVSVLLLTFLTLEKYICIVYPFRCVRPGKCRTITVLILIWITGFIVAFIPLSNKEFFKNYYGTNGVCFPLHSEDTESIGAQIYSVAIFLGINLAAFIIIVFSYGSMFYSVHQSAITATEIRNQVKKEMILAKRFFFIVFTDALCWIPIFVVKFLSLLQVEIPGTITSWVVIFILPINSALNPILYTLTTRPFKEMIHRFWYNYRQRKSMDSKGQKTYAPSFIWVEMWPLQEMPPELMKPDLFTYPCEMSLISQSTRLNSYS
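Agonist response is measured as cAMP accumulation in an RXFP1-transfected HEK293T line under PDE4 inhibition. Values are scaled between buffer-only and 29 nM porcine relaxin, and EC50s come from standard Hill equation fits.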
RXFP1 antagonist – blocks the human relaxin receptor RXFP1; Q9HBX9; HEK293-RXFP1, relaxin-stimulated cAMP HTRF, 30 min; hits give low values; activity change, negative = inhibition, % at 57.5 µM; actives 0.59% (n = 350,000);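 active means activity change of -60% or lower, but not beyond a set lower limit; inconclusive means change between -60% and -40%, or beyond the set limit; inactive means change above -40%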; further: on the % scale 0 is the no-effect control and ±100 the full control effect
p53 reactivation – mutant p53 re-activation in reporter cells | AID 504706 | H1299 p53-A138V BP100-luciferase reporter, luminescence, 24 h | Potency, µM (doses to about 92.2 µM), inactives show top-dose activity change, positive = activation, usual class: activators | actives 0.063% (n = 320,000); further: potency means the concentration at half of the fitted maximal effect; % of control where 0% means no effect; nearly all actives have a fitted effect of over 45% in size
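p53-null H1299 cells stably carrying temperature-sensitive p53-A138V and a BP100-luciferase reporter were pinned with compounds (4-point, 1:5 series) and held 24 hrs at 37 deg C. Luminescence was read 10 min after detection reagent.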
Tb PFK inh – blocks T. brucei phosphofructokinase; T. brucei PFK, ADP-Glo luminescence; Potency, µM (highest dose often 57.5 µM), without a hit: at the highest dose activity, negative = inhibition, usual class: inhibitors; O15648; actives 0.17% (n = 330,000);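 further: potency means the concentration at half of the fitted maximal effect; 0% = uninhibited 1x PFK enzyme wells and -100% = no-enzyme wells; nearly all actives have a fitted effect of over 60% in size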
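PFK 1.25 nM, F6P 0.5 mM, ATP 0.1 mM, 0.1 M TEA pH 8.0, 5 mM MgCl2, 0.01% Tween20, 0.1% BSA; 45 min RT. ADP-Glo readout. qHTS titration up to 57 uM; curves fitted, compounds curve-classed.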
gsp ag – activates gsp, the McCune-Albright syndrome mutation. gsp mutant cells, cAMP HTRF, 30 min. actives 0.13% (n = 340,000). AID 624287. Potency, µM (doses to about 76.9 µM), for inactives: top-dose activation (cAMP increase), usual class: activators; active means well fitted activation curve with a large enough effect; inconclusive means small, poorly fitted or top-dose-only effect, or another doubt; inactive means no such curve, though single readings can be large or run the other way; cell line not stated here;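 further: phosphodiesterase inhibitor Ro 20-1724 added with compounds to block cAMP breakdown; potency means the concentration at half of the fitted maximal effect; nearly all actives have a fitted effect of over 60% in size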
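Cells stably selected in G418 were plated at 2000/well, grown 16-24 hr, then given compounds in DMSO with the PDE inhibitor […] (300 uM solution added) for 30 min at 37C; cAMP was read by HTRF.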
gsp antagonist – antagonizes gsp, the McCune-Albright syndrome mutation; gsp-mutant cells, cAMP HTRF, 30 min; Potency, µM (highest dose often 76.9 µM), for inactives: at the top dose activity change, negative = inhibition, usual class: inhibitors; actives 0.4% (n = 340,000); calls by dose curve; cell line not stated here;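 further: intracellular cAMP measured with PDE inhibitor Ro 20-1724 present during compound exposure; potency means the concentration at half of the fitted maximal effect; on the % scale 0 is the no-effect control and ±100 the full control effect; nearly all actives have a fitted effect of over 65% in size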
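HTRF cAMP read-out (cAMP-d2 plus anti-cAMP antibody-K in lysis buffer, 30 min RT). Before lysis, cells are exposed to compounds with […] for 30 min at 37C in DPBS containing Ca/Mg, BSA and Tween 20.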
Starred values were filed as active, the others as inactive; ? = inconclusive; nt = not tested or not shown; [ ] = remark or other dose. Only some compounds are listed: those with a hit (about 1.1% of all), similar ones and a draw of the others. Unless noted, the call rests on the fitted dose curve; in most records, active means well fitted curve in the direction sought with a large enough effect; inconclusive means small, poorly fitted or top-dose-only effect, or another doubt; inactive means no such curve, though single readings can be large; an effect the other way counts as inactive or inconclusive.

SMILES	RXFP1 ag	RXFP1 antagonist	p53 reactivation	Tb PFK inh	gsp ag	gsp antagonist
CCN(CC)C(=O)c1ccc(NC(=O)CSc2nnnn2-c2cc(OC)ccc2OC)cc1	0.7%	14.0	0.9%	-1.6%	-8.2%	-30.0%
O=C(O)CNC1c2ccccc2CSc2ccccc21 (stereo not given)	nt	-63.2*	nt	nt	9.6%	-11.3%
CC1CCN(C(=O)c2ccc(N3CC4CC(C3)c3cccc(=O)n3C4)c([N+](=O)[O-])c2)CC1 (stereo not given)	0.9%	-3.4	-4.5%	-12.5%	-4.8%	-8.2%
CC(C)c1ccc(N2C(=O)NC(=O)/C(=C/C=C/c3ccco3)C2=O)cc1	0.1%	-80.3*	-15.6%	-20.1%	7.2%	-6.6%
O=C(Nc1ccc(Oc2ccc(Cl)cc2)c(Cl)c1)c1cc(I)cc(I)c1O	1.7%	-92.3*	6.1%	-0.3%	nt	?
COc1ccc(OC)c(CCNCc2c(C(=O)O)c(C)n(Cc3ccc(F)cc3Cl)c2C)c1	0.1%	-63.0*	nt	nt	nt	nt
O=C(Nc1ccc(Cl)cc1)Nc1ccc(Cl)c(Cl)c1	-1.0%	-16.5	28.2µM*	-10.2%	nt	-12.9%
O=C(O)c1cccc2c1NC(c1cccc([N+](=O)[O-])c1)C1CC(Sc3ccccc3[N+](=O)[O-])C(Cl)C21 (stereo not given)	2.2%	-4.1	-1.3%	6.7%	-16.2%	?
CCN1CCN(c2ccc(NC(C)=O)cc2Cl)CC1	0.9%	-7.4	-1.4%	0.4%	?	12.6%
c1ccc(C2=NP(N3CCOCC3)(N3CCOCC3)=NC(N3CCOCC3)=N2)cc1	1.2%	nt	0.8%	2.3%	nt	nt
O=[N+]([O-])c1cc(Cl)c(O)c(-[n+]2c(-c3ccccc3)cc(-c3ccccc3)cc2-c2ccccc2)c1	-0.1%	-4.8	-5.8%	-2.6%	?	12.6µM*
Cn1cccc1/C=C1/C(=O)NC(=S)N(Cc2ccc(F)cc2)C1=O	6.0%	-68.7*	-3.4%	0.8%	-5.3%[15.4 µM]	-24.7%
Cc1ccc(N2C(=O)NC(=O)/C(=C/C=C/c3ccco3)C2=O)cc1	0.8%	-62.2*	-48.2%	?	14.3%	-9.0%
COC1C(OC(=O)c2ccc(C)[nH]2)C(O)C(Oc2ccc3c(O)c(NC(=O)c4ccc(O)c(CC=C(C)C)c4)c(=O)oc3c2Cl)OC1(C)C (stereo not given)	-1.3%	nt	0.5%	-7.1%	nt	?
COC(=O)C1=C(C(=O)OC)C2OC1c1cc3ccccc3cc12	nt	-119.7*	nt	nt	?	-3.5%
CN1CCN(c2ccc(N)cc2)CC1	-2.6%	-11.9	-0.7%	-1.0%	?	-11.1%
COc1ccc2c3c1OC1C(=O)CC[C@@]4(O)[C@@H](C2)N(C)CC[C@]314 (stereo not given in full)	nt	nt	-26.0%	0.8%	nt	4.5%
Cc1[nH]n(-c2ccccc2)c(=O)c1C(c1ccc([N+](=O)[O-])cc1)c1c(C)[nH]n(-c2ccccc2)c1=O	-0.2%	-10.5	2.5%	-8.3%	?	25.1µM*
CCOc1cc2c(cc1OCC)-n1cccc1C(c1cccc([N+](=O)[O-])c1)NC2 (stereo not given)	2.9%	-3.7	-2.4%	0.8%	-12.1%	-14.0%
CCCN(CCC)c1c([N+](=O)[O-])cc(S(N)(=O)=O)cc1[N+](=O)[O-]	nt	-73.5*	nt	nt	nt	nt
C[n+]1c(-c2ccccc2)c2cc(N)ccc2c2ccc(N)cc21	8.1%	nt	nt	-7.3%	nt	35.5µM*
CC(Cc1ccccc1)NCCC(=O)NC(C)Cc1ccccc1 (stereo not given)	0.3%	-0.9	9.9%	3.2%	-73.5%	10.2%
COC(=O)C1=C(c2ccc(OC(F)(F)F)cc2)C[C@@H]2CC[C@H]1N2C(=O)NCC1CC1	-0.6%	nt	-4.8%	-7.4%	nt	-5.2%
O=[N+]([O-])c1ccc(C[n+]2c(-c3ccccc3)cc(-c3ccccc3)cc2-c2ccccc2)cc1	-0.6%	nt	-7.0%	8.8%	-50.0%	0.5%
CNC(C)Cc1ccccc1OC (stereo not given)	nt	15.7	nt	nt	nt	nt
SMILES	RXFP1 ag	RXFP1 antagonist	p53 reactivation	Tb PFK inh	gsp ag	gsp antagonist
COc1cc(CC2(CCc3ccncc3)C(=O)NC(=O)NC2=O)cc(OC)c1OC	0.3%	-79.5*	6.1%	2.9%	4.4%	6.2%
O=C1NC(=O)N(c2ccccc2)C(=O)/C1=C\C=C\c1ccccc1	0.8%	-32.7	-2.3%	-3.8%	-5.3%[15.4 µM]	-11.0%
O=c1[nH]c(=S)n(Cc2ccc(F)cc2)c(O)c1C=NCc1ccc2c(c1)OCO2	25.1µM*	6.4	9.6%	-1.3%	?	9.0%
O=C(Cn1cc(C(=O)c2ccccc2F)c2ccccc21)NCc1ccco1	9.6%	7.9	3.9%	0.2%	3.9%	34.6%
CCCCn1c(=O)c(C(=O)Nc2ccccn2)c(O)c2ccccc21	1.1%	-3.1	nt	2.9%	16.7%	23.2%
O=c1c(C2CC(c3ccc(-c4ccc(Br)cc4)cc3)Cc3ccccc32)c(O)sc2ccccc12 (stereo not given)	nt	-72.2*	nt	nt	nt	nt
COc1ccc(Cl)cc1C(=O)C1CCCN(CCO)C1 (stereo not given)	-3.5%	-1.4	-0.8%	-2.0%	-36.1%	9.8%
Cn1c(O)c(N=Nc2cccc(S(=O)(=O)N3CCOCC3)c2)c(=O)n(C)c1=O	10µM*	3.6	4.3%	-7.9%	?	30.1%
O=C1NC(=O)N(Cc2ccc(F)cc2)C(=O)/C1=C\C=C\c1ccco1	0.9%	-69.7*	-13.2%	?	27.3%	6.0%
CCC(=O)O[C@H]1CC[C@H]2[C@@H]3CCC4=CC(=O)CC[C@]4(C)[C@H]3CC[C@]12C	nt	-68.0*	nt	nt	nt	-13.0%
O=c1cc(C(F)(F)F)c2cc3c4c(c2o1)CCCN4CCC3	9.4%	5.2	8.4%	0.3%	10µM*	2.0%
O=C1NC(=O)N(Cc2ccco2)C(=O)/C1=C/c1cccn1CCOc1ccccc1Cl	-0.6%	-61.0*	-12.6%	?	-7.5%	30.5%
CCN(CC)c1ccc(/C=C2\C(=O)NC(=O)N(Cc3ccco3)C2=O)cc1	6.8%	-66.4*	-4.9%	0.3%	-36.9%	-21.3%
Cc1cc2c(C(F)(F)F)cc(=O)oc2c2c1NCCC2	4.2%	1.3	2.4%	-3.8%	15.8µM*	1.1%
CCCCN1C(=O)/C(=C/C=C/c2ccco2)C(=O)NC1=S	-1.9%	10.3	20.3%	-28.6%	-2.1%[15.4 µM]	12.5%
O=C(O)c1ccc2c(c1)C1C(Cl)C(Sc3ccccc3[N+](=O)[O-])CC1C(c1cccc([N+](=O)[O-])c1)N2 (stereo not given)	-0.6%	-88.7*	-10.7%	?	-0.8%[15.4 µM]	-52.9%
CCCCN1C(=O)/C(=C/c2ccc(N(C)C)cc2)C(=O)N(Cc2ccco2)C1=O	-1.6%	-8.5	-5.2%	-2.9%	-13.4%	10.2%
